Source: PubChem
Most compounds without a hit are left out; they make up all but 18% or so of the library.
TGFb SMAD3 inh = TGF-b pathway inhibition; HepG2 CAGA-GFP TGF-b/SMAD3 reporter, GFP fluorescence, 18 h; TGF-beta stimulated, 500 pg/mL final; Potency, µM (top dose mostly 46.1 µM), inactives show at the highest dose activity, negative = inhibition, hits mostly inhibitors; actives 1.2% (n = 410,000); AID 588855; note: potency is the fitted concentration of half-maximal effect; % is set by controls: 0 for no effect and ±100 for the full control effect; nearly all actives have a fitted effect of over 65% in size
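TGF-beta reporter screen: HEPG2 CAGA-GFP, 1% FBS, 500 pg/mL TGF-beta final, 18 h; per-cell GFP summed per well; curves fitted and categorized by class.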
DT40 TDP1 CPT = DT40-hTDP1 cell growth loss with CPT; AID 686979; Potency, µM (titrated, usually from 46.2 µM), without a hit: top-dose activity change, negative = growth inhibition, hits mostly inhibitors; chicken DT40 Tdp1-/-;hTDP1 cells + 20 nM CPT, ATP luminescence, 48 h; actives 12% (n = 420,000); note: potency is the fitted concentration of half-maximal effect; % is set by controls: 0 for no effect and ±100 for the full control effect; nearly all actives have a fitted effect of over 55% in size
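Chicken DT40 Tdp1-/- cells complemented with human TDP1, 400 cells/well, exposed to compounds plus 20 nM camptothecin for at least 48 h at 37 C; viability read as ATP content by CellTiter-Glo luminescence.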
DT40 TDP1 no CPT = qHTS for Inhibitors of human tyrosyl-DNA phosphodiesterase 1 (TDP1): qHTS in cells in absence of CPT; DT40 Tdp1-/- hTDP1 cells, no CPT, ATP luminescence, 48 h; Potency, µM (titrated, usually from 46.2 µM), inactives show top-dose activity change, negative = growth inhibition, usual class: inhibitors; actives 15% (n = 420,000); AID 686978, 2013; note: potency is the fitted concentration of half-maximal effect; % is set by controls: 0 for no effect and ±100 for the full control effect; nearly all actives have a fitted effect of over 55% in size
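Chicken DT40 Tdp1-/- cells stably complemented with human TDP1 were seeded at 400 cells/well with DMSO in place of 20 nM camptothecin. After compound pinning, cells grew at least 48 hr at 37 °C; viability read by CellTiter-Glo luminescence.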
IL1B secr inh = inflammasome signaling inhibition, IL-1 beta readout; activity change, % at 57.5 µM; actives 4.7% (n = 360,000); THP-1 LPS/ATP IL-1B secretion, AlphaLISA, 16 h; hits give low values; in the data active = activity change below about -50%; inconclusive = mostly about -30% to -49%; note: % is set by controls: 0 for no effect and ±100 for the full control effect
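Secreted IL-1B measured by AlphaLISA bead assay after 16 h compound exposure of THP-1 cells; compounds (final up to 57.5 uM) added 1 h before LPS (250 ng/mL) and ATP (1.25 mM) stimulation; lower signal means less secretion.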
HepG2 tox = kills HepG2 cells in TGF-b inhibitor counter-screen. HepG2 CAGA-GFP viability, ATP luminescence, 18 h. Potency, µM (highest dose often 46.1 µM), inactives show top-dose activity change, negative = cytotoxicity, hits mostly cytotoxic. actives 0.76% (n = 410,000); note: potency is the fitted concentration of half-maximal effect
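CellTiter-Glo luminescence gave cytotoxicity after 18 hours at 37 degrees C. The cells were HepG2 CAGA-GFP in 1% FBS DMEM, stimulated with 500 pg/mL TGF-beta after compound addition. %Activity was normalised to no-cell wells (complete cell-killing) and DMSO (no toxicity), and curves were fitted and classified.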
TDP1 inh = inhibitors of human tyrosyl-DNA phosphodiesterase TDP1 | recombinant TDP1, AlphaScreen DNA substrate cleavage | Potency, µM (top dose mostly 130 µM), without a hit: top-dose activity change, negative = inhibition, most hits filed as inhibitors | actives 0.28% (n = 350,000) | AID 485290; note: potency is the fitted concentration of half-maximal effect; % is set by controls: 0 for no effect and ±100 for the full control effect; nearly all actives have a fitted effect of over 40% in size
Target sequence (Q9NUW8 whole entry, looked up): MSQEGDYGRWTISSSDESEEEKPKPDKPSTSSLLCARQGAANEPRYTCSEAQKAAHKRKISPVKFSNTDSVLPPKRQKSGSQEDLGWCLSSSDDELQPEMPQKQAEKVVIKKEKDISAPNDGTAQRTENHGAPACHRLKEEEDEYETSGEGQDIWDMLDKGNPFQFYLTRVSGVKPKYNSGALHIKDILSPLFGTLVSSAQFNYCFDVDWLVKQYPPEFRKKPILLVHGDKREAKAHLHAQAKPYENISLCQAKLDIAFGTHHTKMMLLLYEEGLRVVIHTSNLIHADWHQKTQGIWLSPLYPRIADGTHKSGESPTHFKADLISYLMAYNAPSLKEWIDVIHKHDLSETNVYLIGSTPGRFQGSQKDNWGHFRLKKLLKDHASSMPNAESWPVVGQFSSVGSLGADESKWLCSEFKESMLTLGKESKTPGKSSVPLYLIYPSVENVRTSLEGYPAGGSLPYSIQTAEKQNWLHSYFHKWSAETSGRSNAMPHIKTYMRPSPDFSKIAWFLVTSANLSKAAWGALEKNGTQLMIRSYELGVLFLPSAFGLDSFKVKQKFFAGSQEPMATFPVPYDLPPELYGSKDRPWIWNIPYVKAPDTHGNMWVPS
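Recombinant E. coli-expressed Tdp1 (1 nM) preincubated with compound 15 min at RT, then 5'-biotin/3'-phosphotyrosine-FITC DNA substrate (15 nM) added for 5 min. AlphaScreen beads (10 ug/ml) added, 10 min RT; tyrosine-FITC cleavage read as signal loss.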
The depositor's hits bear a star; ? = inconclusive; . = not tested or not shown; ! = a repeat was not active; [ ] = dose if it differs, or a comment. Unless noted, calls come from the whole dose curve; as a rule, active = well fitted curve in the direction sought with a large enough effect; inconclusive = small, poorly fitted or top-dose-only effect, or another doubt; inactive = no such curve, though single readings can be large; an effect the other way counts as inactive or inconclusive.

SMILES	TGFb SMAD3 inh	DT40 TDP1 CPT	DT40 TDP1 no CPT	IL1B secr inh	HepG2 tox	TDP1 inh
CC(C)(C)c1ccc(Cn2c(Cc3ccccc3)nc3ccccc32)cc1	14µM*	7.3µM*	6.5µM*	.	16µM*	.
COc1ccc(N(C)S(=O)(=O)c2cccc(C(=O)NCC3CCCCC3)c2)cc1	-15%	23µM*	13µM*	-50*	0%	7%
CCN(C(=O)COC(=O)c1cc(Cl)ccc1OC)c1c(N)n(Cc2ccccc2)c(=O)[nH]c1=O	-6%	-7%	-19%	4	-16%	-5%
COc1ccc(S(=O)(=O)Cc2ccc(C(=O)N3CCN(c4cccc(C)c4)C(C)C3)o2)cc1 (stereo unspecified)	?	5.2µM*	5.2µM*	11	-1%	8%
Cc1cc(-c2ccccc2)nc(N(C)N)c1S(C)(=O)=O	5%	-14%	-10%	-5	7%	4%
CCOC(=O)C1=C(C)N=C2SC(C)C(=O)N2C1c1cccc(F)c1 (stereo unspecified)	-4%	?	?	0	6%	8%
COC(=O)c1ccc(Nc2nc(-c3ccccc3Cl)nc3ccccc23)cc1	?	?	16µM*	.	-28%	5%[12.3 µM]
COc1ccc(CNC(=O)Nc2nc(C(N)CCc3ccccc3)cs2)cc1 (stereo unspecified)	?	?	?	-56*	-98%	.
Cc1sc2ncn(CC(=O)N3CCN(c4ccc(F)cc4)CC3)c(=O)c2c1S(=O)(=O)N1CCOCC1	-14%	-10%	?	-12	-2%	6%
Cc1noc(C)c1CC(=O)N1CCCC(C(=O)c2ccc(C(C)(C)C)cc2)C1 (stereo unspecified)	?	21µM*	21µM*	15	-29%	.
CCc1ccc2occ(CC(=O)Nc3ccc(C)c(C)c3)c2c1	?	?	13µM*	.	-44%	-7%
CCC(c1nnnn1-c1ccc2c(c1)OCCO2)N1CCN(c2ccc(F)cc2)CC1 (stereo unspecified)	.	15µM*	16µM*	-9	.	.
Cc1ccccc1Cn1c(CN2CCCC(C)C2)nc2c1c(=O)n(C)c(=O)n2C (stereo unspecified)	-4%	8.2µM*	5.8µM*	.	1%	2%
COc1ccc(OC)c(NC(=O)CSc2ccc(-c3sc(C)nc3C)nn2)c1	?	15µM*	13µM*	.	-26%	10%
COC(=O)c1cn(C(=O)c2cc(Br)ccc2Cl)c2ccccc12	-9%	?	?	61	-9%	.
S=C(NCc1ccccc1)N1CCN(c2cccc(Cl)c2)CC1	?	-12%	?	-72*	-20%	-3%
Cc1cc(C)c2c(=O)n(CC(=O)NCCCN3CCOCC3)sc2n1	6%	4.1µM*	6.5µM*	-97*	5%	8%
c1ccc(CCSc2ncnc3nc[nH]c23)cc1	?	16µM*	8.2µM*	42	-27%	5%
CC1(C(=O)NCCC(F)(F)F)Cc2c(-c3cccc(C(F)(F)F)c3)ccnc2O1 (stereo unspecified)	-17%	4.6µM*	3.3µM*	0	-11%	.
CCCCn1c(N)c(N(CCOC)C(=O)CCCc2nc3ccccc3c(=O)[nH]2)c(=O)[nH]c1=O	5%	-6%	-4%	1	-9%	5%
CCNC(=O)C1CCCN(Cc2ccc(OCc3ccccc3)cc2)CC1 (stereo unspecified)	0%	18µM*	7.3µM*	-6	-31%	.
O=C(/C=C/c1cccs1)c1ccc(N2CCOCC2)cc1	-25%	?	?	-69*	-6%	-1%
COc1ccc([C@H]2[C@H](c3ccccc3)C(=O)N2Cc2ccccc2)cc1COc1ccc(NC(C)=O)cc1	.	.	.	.	.	0%
CNCc1ccccc1Sc1cccc(O)c1	12%	0%	?	?	-6%	8%
CCCCCC(=O)/C=C/C=C\C/C=C\C/C=C\CCCC(=O)O	.	.	.	.	.	4%
SMILES	TGFb SMAD3 inh	DT40 TDP1 CPT	DT40 TDP1 no CPT	IL1B secr inh	HepG2 tox	TDP1 inh
CCOC(=O)C1=C(COC(=O)Cc2c(F)cccc2Cl)NC(=O)NC1C (stereo unspecified)	6%	-18%	-12%	-14	-16%	3%
Cc1cc(-n2c(C)cc(C(=O)COc3cccnc3[N+](=O)[O-])c2C)no1	19%	12µM*	15µM*	12	-5%	-2%
CC(=O)NC1=C(C#N)C(c2ccccc2)c2c(ccc3ccccc23)O1 (stereo unspecified)	-29%	8.2µM*	7.3µM*	60	-17%	6%
Cc1cccc(-c2nnc3sc(-c4ccccc4C)nn23)c1	-4%	?	15µM*	-4	13µM*	6%
COc1cccc(/C=C/C(=O)Nc2ccc3nc4n(c(=O)c3c2)CCCC4)c1OC	0%	21µM*	18µM*	-10	-43%	3%
Cc1ccc(N(CC(=O)Nc2ccc(F)cc2F)S(=O)(=O)c2cccs2)cc1	?	-22%	?	.	-39%	2%
CCCCNC(=O)C(CC)(ONc1ccccc1C(F)(F)F)c1ccccc1 (stereo unspecified)	?	?	?	?	-21%	0%
CN(C)c1nc(N)nc(N(c2ccccc2)c2ccccc2)n1	-8%	?	?	-13	10%	3%
COC(=O)[C@@]1(Cc2ccc(F)cc2)[C@H]2C(CC(=O)C(=O)N3CCCC3)C(=O)C[C@H]2CN1C(=O)c1ccccc1 (stereo partly specified)	.	?	?	-70*	.	.
Cc1ccc(S(=O)(=O)NCCc2nnc3ccc(SCC(=O)Nc4ccc(OC(F)(F)F)cc4)nn23)cc1	5%	?	-25%	.	-11%	-3%
CCc1nc(N)nc(N)c1-c1ccc(Cl)c([N+](=O)[O-])c1	?	0.18µM*	0.052µM*	-1	-52%	.
Cc1cc(OCc2cc(C(=O)N(C)CCc3cnn(C)c3)no2)cc(C)c1Cl	-15%	13µM*	21µM*	-59*	-29%	1%
CCn1c(=O)c2c(nc3n2CC(C)CN3CCc2ccccc2)n(C)c1=O (stereo unspecified)	2%	21µM*	?	-1	-46%	2%
COc1ccc(CCNC(=O)COc2ccc(S(=O)(=O)NC3CCCCC3)cc2Cl)cc1OC	?	23µM*	16µM*	26	-23%	8%
